Measurements: PubChem BioAssay AID504832 (National Center for Advancing Translational Sciences (NCATS), 2011)
The campaign covered roughly 310,000 compounds. About 18,000 (5.8%) were called active. Not shown: some 22% with an inconclusive outcome. The sample holds actives, similar compounds and a random draw of the others, so the mix is not that of the screen. The call rests on the fitted dose curve; in most records, active means well fitted inhibition curve with a large enough effect; inconclusive means small, poorly fitted or top-dose-only effect, or another doubt; inactive means no such curve, though single readings can be large or run the other way.

Experiment: Primary qHTS for delayed death inhibitors of the malarial parasite plastid, 48 hour incubation
Settings: P. falciparum luciferase growth in erythrocytes; series mostly up to 28.7 µM; activity change, negative = inhibition: at the top concentration
In short: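 Erythrocytes infected with P. falciparum carrying an integrated firefly luciferase reporter (2% hematocrit, 0.1% parasitemia final) were exposed to compounds in RPMI 1640 with 0.5% Albumax at 37 C, 5% CO2. Growth inhibition was scored as reduced luminescence.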
On the % scale 0 is the no-effect control and ±100 the full control effect; potency means the concentration at half of the fitted maximal effect.

Compound	activity change, negative = inhibition	Potency
c1ccc(C(c2ccccc2)N2CCN(Cc3nnnn3C3CCCCC3)CC2)cc1		8.28 µM (active)
O=C(NC(Cc1ccccc1)C(=O)O)/C(=C\c1ccccc1)NC(=O)c1ccco1 (stereo unspecified)	33.1% (inactive)	
Cc1ccc2c(c1)N(CC(=O)NCCCN1CCCCC1)C(=O)c1cccnc1O2	5.21% (inactive)	
Cc1ccc(NC(=O)NC2CCCCC2)cc1S(=O)(=O)N1CCOCC1	-7.23% (inactive)	
CC1CCc2sc(C(=O)N/N=C/C3CCCCC3)cc2C1 (stereo unspecified)	22.2% (inactive)	
O=c1c(-c2cccc(Cl)c2)c[nH]n1-c1ccccc1		3.7 µM (active)
Cc1c(Cl)cccc1NC(=S)NCC(O)c1ccccc1 (stereo unspecified)	-13.2% (inactive)	
Cc1nn(Cc2ccccc2)c(C)c1C(=O)NCCN1C(=O)S/C(=C\c2ccc(F)cc2)C1=O	12.8% (inactive)	
CCCCCCCCn1c2c(c(=N)c3c1CCC3)CCCC2		0.262 µM (active)
COc1ccc(/C=C/C(=O)c2cc(Br)ccc(=O)c2O)cc1		13.1 µM (active)
Cc1nc(NC(=O)c2cccc(Cl)c2)sc1-c1csc(Nc2cccc(Cl)c2)n1		8.28 µM (active)
O=C(O)C1=NN(c2c(F)c(F)cc(F)c2F)C(=O)CC1	19.6% (inactive)	
O=C(NC1CCCC1)C1CCN(C(=O)Nc2cccc(Cl)c2)CC1	-17.9% (inactive)	
Cc1[nH]c2ccccc2c1C(=O)CN1CCCC(C)C1 (stereo unspecified)	-28% (inactive)	
Cc1ccc(S(=O)(=O)Oc2ccc(/C=N/NC(=O)c3ccncc3)cc2)cc1	-9.78% (inactive)	
COc1ccc(/C=N/Nc2nc(-c3ccc(C)cc3)c(C#N)c(=O)[nH]2)cc1	-6.4% (inactive)	
C[C@@H]1NC(=O)[C@@]2(C)[C@@H](c3ccccc3)[C@H]3COc4ccccc4[C@@H]3N2C1=O	5.3% (inactive)	
COc1ccc(OCC(O)CN(C)C(=O)C(C)Oc2ccccc2)cc1 (stereo unspecified)	-15.8% (inactive)	
COC(=O)C(C)Oc1ccc2c(c1)O/C(=C\c1cccc(Br)c1)C2=O (stereo unspecified)		13.1 µM (active)
O=C(CN1C(=O)CCC1=O)Nc1ccc(S(=O)(=O)N2CCOCC2)cc1	-3.85% (inactive)	
CCc1ccc(C(=O)NN=C2CCCCCC2)s1	16.2% (inactive)	
CCCCNC(=O)CN1C(=O)NC(Cc2ccccc2)(Cc2ccccc2)C1=O	-9.93% (inactive)	
C/C(=N\NC(=O)Cc1ccc(Cl)cc1)c1ccccn1		1.47 µM (active)
CCOC(=O)C1CN(S(=O)(=O)c2ccc(OC)cc2)c2cc(Cl)ccc2O1 (stereo unspecified)	-15.5% [at 0.00184 µM] (inactive)	
COC(=O)COc1ccc(S(=O)(=O)N2CCOCC2)cc1	6.25% (inactive)	
COc1cccc(C(=O)OCc2cc(=O)oc3c(C)c(C)ccc23)c1OC	3.93% (inactive)	

Compound	activity change, negative = inhibition	Potency
COC(=O)c1ccc(CSc2ccc(S(=O)(=O)N3CCCCC3)cn2)cc1	-17.8% (inactive)	
O=C(Cn1ccc2cc(S(=O)(=O)N3CCCC3)ccc21)NCc1ccccc1	-5.75% (inactive)	
CCN1CCCC1CNC(=O)c1cc2cc(OC)c(OC)cc2[nH]1 (stereo unspecified)	-23.7% (inactive)	
O=C1NC(c2ccccc2)Oc2ccccc21 (stereo unspecified)	-9% (inactive)	
COc1ccc(C2C(C(=O)Nc3ccccc3OC)=C(C)Nc3nnnn32)c(OC)c1 (stereo unspecified)	-15.3% (inactive)	
COc1ccccc1CNS(=O)(=O)CC12CCC(CC1=O)C2(C)C (stereo unspecified)	10.1% (inactive)	
CCOC(=O)C1CCN(C(=O)CN2C(=O)c3cccnc3Oc3ccc(C)cc32)CC1	-12.4% (inactive)	
CNS(=O)(=O)c1ccc(NC(=O)Nc2ccc3c(c2)OCO3)cc1	125% (inactive)	
ClC(Cl)(Cl)c1ccccc1	4.79% (inactive)	
O=C(CN(C(=O)c1csnn1)c1ccc(Br)cc1)NC1CCCC1	18.7% (inactive)	
Cc1ccc(NC(=O)CSc2nn3c(=O)c(C)nnc3s2)cc1Cl		13.1 µM (active)
C[N+](C)(CCCCCC[N+](C)(C)CCCN1C(=O)c2cccc3cccc(c23)C1=O)CCCN1C(=O)c2cccc3cccc(c23)C1=O		0.329 µM (active)
NC(=O)NC(=O)C(OC(=O)CCNS(=O)(=O)c1ccccc1)c1ccccc1 (stereo unspecified)	5.13% (inactive)	
CN(C(=O)CSc1nnc(-c2ccc(C(C)(C)C)cc2)n1C)C1CCS(=O)(=O)C1 (stereo unspecified)	-24.5% (inactive)	
O=C(NCc1nnc(SCC(=O)N2CCCCCC2)o1)c1ccc(F)cc1	-11.3% (inactive)	
Cc1ccc(S(=O)(=O)Cc2cc(-c3ccc(Cl)cc3)no2)cc1	-33.3% [at 5.75 µM] (inactive)	
CC1CCCCN1C(=O)CCS(=O)(=O)Cc1ccccc1 (stereo unspecified)	11.6% (inactive)	
CC(=O)N1c2ccc(S(=O)(=O)N(C)CC(=O)N(C)Cc3ccccc3)cc2CC1C (stereo unspecified)	-3.71% (inactive)	
COCCCNC(=S)N(CCN(C)C)Cc1cc2cc3c(cc2[nH]c1=O)OCCO3	-21.6% (inactive)	
CCc1c(C)nc2c(OC)cccc2c1Cl	10.1% (inactive)	
Cc1c(C)n2c(SCC(=O)N3CCCC3)nnc2[nH]c1=O	-28.1% (inactive)	
Cc1cc(C)cc(NC(=O)C2CCCN2S(=O)(=O)c2cccc3cccnc23)c1 (stereo unspecified)	-32.2% (inactive)	
O=C(N[C@@H](Cc1c[nH]c2ccccc12)C(=O)O)OCC1c2ccccc2-c2ccccc21	14.7% (inactive)	
COC(=O)c1[nH]c2ccc(Br)cc2c1NC(=O)Oc1ccccc1	-15.2% (inactive)	
Oc1ccc(CN2CCN(c3ncccn3)CC2)cc1	-6.17% (inactive)	
